NPC1 promoter act = activators of NPC1 promoter; Huh7 NPC1 promoter luciferase reporter, 24 h; Potency, µM (titrated, usually from 9.22 µM), for inactives: top-dose activation, most hits filed as activators; 2.4% of 320,000 active; AID 485313; further: % of control where 0% means no effect; nearly all actives have a fitted effect of over 60% in size
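NPC1 promoter–luciferase Huh7 cells; 24 h compound; luminescence.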
FLuc counter = counter-screen for miR-21 project: firefly luciferase inhibitors or activators; 6.9% of 360,000 active; purified FLuc, Km substrates, luminescence inhibition; P08659; AID 588342; Potency, µM (top dose mostly 57.5 µM), for the others: at the highest dose activity change, negative = inhibition, actives largely listed as inhibitors;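 further: plate controls were vehicle for no effect and reference inhibitor for full effect; nearly all actives have a fitted effect of over 55% in size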
Target sequence (P08659 whole entry, looked up): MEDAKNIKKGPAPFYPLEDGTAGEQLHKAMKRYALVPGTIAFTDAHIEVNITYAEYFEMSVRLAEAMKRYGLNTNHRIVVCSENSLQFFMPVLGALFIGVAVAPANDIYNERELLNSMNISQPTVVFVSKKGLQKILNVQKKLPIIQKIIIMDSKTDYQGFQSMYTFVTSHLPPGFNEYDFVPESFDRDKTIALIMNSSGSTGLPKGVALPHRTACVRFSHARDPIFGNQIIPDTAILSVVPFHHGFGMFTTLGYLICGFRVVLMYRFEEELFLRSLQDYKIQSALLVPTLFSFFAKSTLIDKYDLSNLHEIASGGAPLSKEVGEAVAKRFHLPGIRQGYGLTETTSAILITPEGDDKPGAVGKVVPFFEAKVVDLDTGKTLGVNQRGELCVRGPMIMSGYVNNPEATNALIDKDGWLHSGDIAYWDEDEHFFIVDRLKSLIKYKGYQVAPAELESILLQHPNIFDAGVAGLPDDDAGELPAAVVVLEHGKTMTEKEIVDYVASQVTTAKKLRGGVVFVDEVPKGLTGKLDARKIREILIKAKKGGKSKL
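Biochemical qHTS of compounds, final roughly 60 µM downward over six points, against 10 nM purified firefly luciferase using Km concentrations of substrates (10 uM D-luciferin, 10 uM ATP) in Tris acetate pH 7.5 buffer; luminescence output.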
uPA generation = cell surface uPA generation inhibition | Potency, µM (highest dose often 38.3 µM), for the others: top-dose activity change, negative = inhibition, actives largely listed as inhibitors | 0.31% of 330,000 active | cell surface uPA generation assay, qHTS; active means well fitted inhibition curve with a large enough effect; inconclusive means small, poorly fitted or top-dose-only effect; inactive means no such curve, though single readings can be large or run the other way; tested in mouse RAW 264.7 cells; further: on the % scale 0 is the no-effect control and ±100 the full control effect; nearly all actives have a fitted effect of over 55% in size
SMN2 splice up = increases expression of the SMN2 splice variant. HEK293 SMN2-luciferase splicing reporter, luminescence, 30-36 h. Potency, µM (highest dose often 46.1 µM), for the others: at the top dose activity change, positive = activation, usual class: activators. 2.8% of 210,000 active; further: % of control where 0% means no effect; nearly all actives have a fitted effect of over 55% in size
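HEK293 cells carry an SMN2 […]–luciferase reporter in which exon 7 inclusion puts luciferase in frame. Cells were plated 10-12 h before compound addition, then incubated 30-36 h at 37C. ONE-Glo luminescence was read; sodium butyrate at 4.5 mM final served as control.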
Rab9 promoter act = activates the Rab9 promoter; AID 485297; Potency, µM (series often up to 9.22 µM), for the others: at the highest dose activation, negative = inhibition, usual class: activators; 2.8% of 320,000 active; Huh7 Rab9 promoter-luciferase reporter, luminescence, 24 h; further: % of control where 0% means no effect; nearly all actives have a fitted effect of over 60% in size
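Luminescence from Amplite-detected luciferase (10 minutes, ambient) reports Rab9 promoter activation. Before that, stable Rab9-luciferase Huh7 cells (1500/well, reduced-serum OP-MEM I plus 10% FBS) were exposed to compound for 24 hours at 37C.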
ELG1 genotoxic = genotoxicity induction in ELG1-luciferase HEK293T cells. HEK293T ELG1-luciferase reporter, luminescence, 16 h. Potency, µM (series often up to 46 µM), inactives show at the highest dose activity change, positive = activation, actives largely listed as activators. 1.3% of 330,000 active. AID 504466; further: % of control where 0% means no effect; nearly all actives have a fitted effect of over 60% in size
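DMSO vehicle served as control against compound-treated ELG1-luciferase HEK293T cells; exposure lasted 16 hr at 37 °C and 5% CO2, followed by ONE-Glo luminescence detection after 30 min.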
* = called active by the depositor; ? = inconclusive; . = no result shown; [ ] = dose if it differs, or a comment. Hits are enriched below; roughly 7.3% of the tested compounds scored in any of these assays. Unless noted, the call rests on the fitted dose curve; in most records, active means well fitted curve in the direction sought with a large enough effect; inconclusive means small, poorly fitted or top-dose-only effect, or another doubt; inactive means no such curve, though single readings can be large; an effect the other way counts as inactive or inconclusive. Potency means the concentration at half of the fitted maximal effect.

SMILES	NPC1 promoter act	FLuc counter	uPA generation	SMN2 splice up	Rab9 promoter act	ELG1 genotoxic
COc1ccc([N+](=O)[O-])cc1NC(c1nnc(-c2ccccc2)o1)c1ccccc1F (centres undefined)	.	0%	.	.	.	.
O=C(Nc1ccccc1N1CCOCC1)c1ccc2ccccc2c1	8%	11µM*	-2%	.	3%	-4%
CC(=O)N1CCc2cc(S(=O)(=O)NC(Cc3ccccc3)C(=O)NCc3ccccc3)ccc21 (centres undefined)	.	5%	.	-8%	.	.
NC(=O)c1sc2nc(-c3ccccc3)c3c(c2c1N)CCCC3	1%	-18%	27%	-58%	0%	-6%
Cc1nnc(N2CCN(c3ccc(Cl)cc3)CC2)c2c1nnn2Cc1ccc(F)cc1	.	0%	.	1%	.	.
Cc1ccc(S(=O)(=O)Cc2ccc(C(=O)N3CCN(c4cccc(C)c4C)CC3)o2)cc1	-33%	0%	0.89µM*	.	-31%	-9%
O=C(COC(=O)c1cnccn1)c1ccc(Cl)cc1	-5%	19µM*	5%	3%	0%	2%
CCc1cccc(C)c1Nc1nn2c(=O)c3ccccc3nc2s1	.	-1%	.	.	.	.
Cn1c2ccc(F)cc2c2nnc(SCC(=O)Nc3cccc(O)c3)nc21	4%	9.5µM*	-5%	.	1%	12%
COc1ccc(-n2c(C)cc(C(=O)COC(=O)Cc3n[nH]c(=O)c4ccccc34)c2C)cc1	0%	?	-1%	-35%	3%	-1%
CCNC(=S)/N=C(\N)Nc1nc(C)c2cc(C)ccc2n1	3.5µM*	6µM*	-2%	.	2.8µM*	?
CCOC(=O)C1=NN(c2ccc(Cl)cc2)C(=O)C1	?	9.5µM*	5%	.	?	?
Cc1cccc(OCC(=O)OC(C)CN2CCCCC2)c1 (centres undefined)	-1%	5%	8%	.	-1%	0%
O=C(COC(=O)/C=C/c1ccccc1[N+](=O)[O-])Nc1ccc(OCc2ccccc2)cc1	?	1%	1%	13µM*	?	?
Cc1ccc(C(=O)OCc2cn3ccccc3n2)cc1	1%	?	2%	-2%	4%	?
COC(=O)c1ccc(CN2CCN(CC(C)C)C(CCO)C2)cc1 (centres undefined)	1%	-1%	13%	.	0%	-3%
Cc1cc(/C=C(\C#N)C(=O)Nc2ccccc2)c(C)n1-c1ccc(F)cc1	.	2.7µM*	.	2%	.	.
O=C(Nc1ccc(NC(=O)c2cc3ccccc3o2)cc1)c1ccco1	13%	-15%	1%	.	20%	6%
O=C1CCN(c2ccc([N+](=O)[O-])cc2F)CC1	-1%	4%	-3%	-14%	2%	-7%
O=C(COC(=O)c1ccc(O)cc1O)Nc1ccc2c(c1)OCCO2	0%	15µM*	-1%	.	-2%	?
COc1cc(C2c3c(oc4ccc(F)cc4c3=O)C(=O)N2Cc2ccc3c(c2)OCO3)ccc1O (centres undefined)	.	3%	.	0%	.	.
COC(=O)CNC(=O)c1cccc(Cl)c1	-3%	-2%	21%	8%	-2%	0%
O=C(CCN1C(=O)c2ccccc2S1(=O)=O)Nc1ccc(Cl)cc1	-6%	-7%	-8%	.	6%	2%
Cc1cc(C)c(OCC(=O)N(Cc2ccc(N(C)C)cc2)Cc2ccco2)c(C)c1	.	-17%	.	-16%	.	.
COc1ccc(-c2cc(C(=O)N3CCCC3)no2)cc1OC	?	?	4%	.	?	?
SMILES	NPC1 promoter act	FLuc counter	uPA generation	SMN2 splice up	Rab9 promoter act	ELG1 genotoxic
CCOc1ccccc1C(=O)N[C@H](C(=O)Nc1nc2c(s1)CCCC2)C(C)C	9%	?	0%	6%	14%	1%
O=C1c2ccccc2C(=O)N1CCCCN(C(=O)c1ccco1)c1ccc(Cl)cc1	5%	3%	6%	-6%	2%	-19%
CN1CCN(c2ccc(-c3ccnn3C(=O)Nc3cccc(C(F)(F)F)c3)cc2)CC1	3.5µM*	21µM*	-6%	13µM*	23%[1.84 µM]	?
O=C(Cc1cnc2ncnn2c1)N1CCc2c([nH]c3ccccc23)C1c1ccccn1 (centres undefined)	-11%	-5%	1%	.	-6%	-4%
COC(=O)c1ccc(NC(=O)Nc2cccc(F)c2)cc1	?	4.8µM*	-3%	.	1.8µM*	7%
COc1cc2ccccc2cc1C(=O)Nc1cccc(-c2nc3cc(C)c(C)cc3o2)c1	.	1.2µM*	.	-2%	.	.
COCc1nnc(NC(=O)COc2ccc3c(c2)OCO3)s1	-3%	-12%	-2%	.	-5%	12%
COc1ccc(C=C2SC(=S)NC2=O)cc1	.	.	-9%	.	.	.
CCOC(=O)C1=C(O)c2ccccc2C(=O)/C1=C\c1ccc(C)cc1	0%	6.7µM*	-9%	-34%	14%	7%
O=C(O)Cc1sc(N/N=C\c2ccccc2)nc1-c1ccccc1	7%	24µM*	0%	16%	12%	0%
O=C(c1ccccc1)c1coc2c1C(=O)c1ccccc1C2=O	-2%	27µM*	7%	-6%	-3%	11%
O=C(NCc1ccccc1)c1ccc(Cn2c(=O)c3cccn3c3cccnc32)cc1	.	3%	.	.	.	.
Cc1nn(-c2nc3ccccc3[nH]2)c(=O)c2ccccc12	?	0.076µM*	-18%	-98%	0.1µM*	?
O=C(N/N=C/c1cc(Cl)cc([N+](=O)[O-])c1O)c1cccc(S(=O)(=O)N2CCOCC2)c1	-2%	0%	0%	.	-1%	0%
COc1cc(/C=N/OCC(=O)NC23CC4CC(CC(C4)C2)C3)ccc1OCc1ccccc1	11%	15µM*	-9%	.	16%	11%
CCOC(=O)c1[nH]c2c(c1C)C(=O)CC(c1ccc(F)cc1)C2 (centres undefined)	-20%	2%	1.3µM*	-13%	-17%	1%
Cc1cccc(C(=O)N/N=C/c2ccc3c(c2)OCO3)n1	7%	?	2%	-1%	7%	6%
c1ccc(C(Cc2nc(-c3ccccn3)no2)c2ccccc2)cc1	?	?	5%	29%	?	4%
COc1ccc(CCN2C(=O)N(c3cccc(C)c3)C(=O)C2CC(=O)Nc2ccccc2)cc1OC (centres undefined)	.	-8%	.	-15%	.	.
COCC(=O)N1CCC2(CC1)CCN(c1ncccn1)CC2	.	.	.	-7%	.	.
CC(C)(C)c1ccc(CNc2ccc([N+](=O)[O-])cn2)cc1	26%	12µM*	2%	?	?	?
COc1cccc(CNC(=O)c2ccc3nc(N4CCCCC4)sc3c2)c1OC	.	?	.	10%	.	.

Compound activity from PubChem BioAssay.
